These results are taken from paper PMC7862700, “An all-to-all approach to the identification of sequence-specific readers for epigenetic DNA modifications on cytosine”.

Assay in all cases: DAPPL (digital affinity profiling via proximity ligation, sequencing); 10 mM Tris-HCl pH 7.5, 50 mM NaCl, 1 mM DTT, 4% glycerol, room temperature, 30 min; GST-TFs on glutathione beads, 16-mer random dsDNA library, 0.1% formaldehyde crosslink after washing; high values mean tight binding
The target of one experiment is T1, FLI1 (Homo sapiens, UniProt Q01543 1-452).
T1 sequence: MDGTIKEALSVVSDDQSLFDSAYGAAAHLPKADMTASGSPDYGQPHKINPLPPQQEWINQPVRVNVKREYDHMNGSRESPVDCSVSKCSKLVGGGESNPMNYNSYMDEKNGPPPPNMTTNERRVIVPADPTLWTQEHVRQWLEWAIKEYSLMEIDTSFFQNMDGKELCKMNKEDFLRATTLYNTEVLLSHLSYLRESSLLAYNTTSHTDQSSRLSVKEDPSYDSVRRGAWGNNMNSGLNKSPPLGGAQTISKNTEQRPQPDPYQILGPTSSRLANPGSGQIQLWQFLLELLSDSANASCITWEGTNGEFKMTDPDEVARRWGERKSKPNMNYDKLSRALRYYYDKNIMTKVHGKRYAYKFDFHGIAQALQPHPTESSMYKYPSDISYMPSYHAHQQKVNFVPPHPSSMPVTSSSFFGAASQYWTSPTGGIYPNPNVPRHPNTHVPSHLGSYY
To be noted: protein: recombinant; tags: N-terminal GST; dsDNA, one strand shown. The method, boiled down: (§1)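 Beads coated with glutathione captured GST-fused human transcription factors that had been expressed in yeast, and the factors were then given DNA barcodes and pooled with a tag-only sample. The pools were incubated with 200 nmole of a random double-stranded 16-mer DNA library in Tris/NaCl/DTT/glycerol buffer for 30 min at room temperature, washed, crosslinked with 0.1% formaldehyde and proximity-ligated with BsaI/T4 ligase at 37 °C for 1 h. PCR amplification and Illumina NextSeq500 sequencing came last. Binding signal is each hexamer's read frequency for a factor divided by its frequency for the tag-only sample.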

For a further experiment, the target named is T2, ELK1 (Homo sapiens, UniProt P19419 1-428).
T2 sequence: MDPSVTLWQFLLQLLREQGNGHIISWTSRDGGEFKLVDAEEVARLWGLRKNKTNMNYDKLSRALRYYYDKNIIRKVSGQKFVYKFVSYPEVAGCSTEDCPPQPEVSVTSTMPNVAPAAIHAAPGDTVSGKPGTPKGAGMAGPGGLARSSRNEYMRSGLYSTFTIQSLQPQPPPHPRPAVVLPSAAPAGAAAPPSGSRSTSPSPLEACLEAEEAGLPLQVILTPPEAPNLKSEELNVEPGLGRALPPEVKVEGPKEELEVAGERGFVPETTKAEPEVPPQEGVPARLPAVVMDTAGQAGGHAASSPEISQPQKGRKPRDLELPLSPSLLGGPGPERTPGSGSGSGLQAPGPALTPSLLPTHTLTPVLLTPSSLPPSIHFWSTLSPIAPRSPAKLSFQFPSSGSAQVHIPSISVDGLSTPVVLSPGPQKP
As to conditions: protein: recombinant; tags: N-terminal GST; dsDNA, one strand shown. The procedure, abridged:
as §1

The target in the next experiment is T3, GABPA (Homo sapiens, UniProt Q06546 1-454).
T3 sequence: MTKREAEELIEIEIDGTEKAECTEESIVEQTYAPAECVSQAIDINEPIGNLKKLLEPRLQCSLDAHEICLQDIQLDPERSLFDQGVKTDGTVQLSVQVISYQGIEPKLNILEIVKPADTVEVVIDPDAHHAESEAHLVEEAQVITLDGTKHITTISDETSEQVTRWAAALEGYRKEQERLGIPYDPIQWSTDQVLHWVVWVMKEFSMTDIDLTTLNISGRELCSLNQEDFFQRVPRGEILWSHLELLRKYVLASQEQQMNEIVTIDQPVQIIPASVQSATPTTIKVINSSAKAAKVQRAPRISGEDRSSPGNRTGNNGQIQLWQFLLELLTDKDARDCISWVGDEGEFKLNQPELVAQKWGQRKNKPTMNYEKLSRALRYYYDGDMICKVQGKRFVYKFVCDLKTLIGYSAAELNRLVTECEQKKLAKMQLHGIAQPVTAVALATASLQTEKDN
To be noted: protein: recombinant; tags: N-terminal GST; dsDNA, one strand shown. The procedure, abridged: as §1

Another experiment addresses T4, ERG (Homo sapiens, UniProt P11308 1-479).
T4 sequence: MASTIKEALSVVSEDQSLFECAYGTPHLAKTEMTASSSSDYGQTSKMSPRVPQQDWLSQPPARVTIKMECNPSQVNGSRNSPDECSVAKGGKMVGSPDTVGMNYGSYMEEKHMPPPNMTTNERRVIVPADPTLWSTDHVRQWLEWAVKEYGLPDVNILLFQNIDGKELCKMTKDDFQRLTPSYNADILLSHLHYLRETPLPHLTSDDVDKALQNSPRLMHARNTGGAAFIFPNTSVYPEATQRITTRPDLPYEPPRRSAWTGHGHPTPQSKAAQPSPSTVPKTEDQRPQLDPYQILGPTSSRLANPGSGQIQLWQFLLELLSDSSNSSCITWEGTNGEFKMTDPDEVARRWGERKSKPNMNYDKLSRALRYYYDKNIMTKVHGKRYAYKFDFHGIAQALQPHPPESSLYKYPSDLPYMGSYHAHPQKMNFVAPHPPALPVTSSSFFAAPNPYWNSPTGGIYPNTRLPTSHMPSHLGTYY
To be noted: protein: recombinant; tags: N-terminal GST; dsDNA, one strand shown. The method, boiled down: as §1

The target in the next experiment is ELF1 (Homo sapiens, UniProt P32519 1-619). To be noted: protein: recombinant; tags: N-terminal GST; dsDNA, one strand shown. The method, boiled down:
as §1

In the next experiment the target is T5, EHF (Homo sapiens, UniProt Q9NZC4 1-300).
T5 sequence: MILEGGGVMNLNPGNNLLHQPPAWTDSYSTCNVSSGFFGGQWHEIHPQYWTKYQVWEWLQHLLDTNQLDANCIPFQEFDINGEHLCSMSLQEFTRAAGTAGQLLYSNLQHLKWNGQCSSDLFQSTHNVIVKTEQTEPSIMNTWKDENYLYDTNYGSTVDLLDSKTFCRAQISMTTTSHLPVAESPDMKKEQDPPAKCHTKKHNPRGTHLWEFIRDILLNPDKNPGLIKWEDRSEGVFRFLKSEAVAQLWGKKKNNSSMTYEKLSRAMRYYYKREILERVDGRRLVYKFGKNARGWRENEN
To be noted: protein: recombinant; tags: N-terminal GST; dsDNA, one strand shown. The procedure, abridged: as §1

A further experiment addresses SPI1 (Homo sapiens, UniProt P17947 1-270). As to conditions: protein: recombinant; tags: N-terminal GST; dsDNA, one strand shown. The procedure, abridged: as §1
Another experiment has as its target SPIB (Homo sapiens, UniProt Q01892 1-262). As to conditions: protein: recombinant; tags: N-terminal GST; dsDNA, one strand shown. The procedure, abridged:
as §1

Another experiment addresses T6, ELK3 (Homo sapiens, UniProt P41970 1-407).
T6 sequence: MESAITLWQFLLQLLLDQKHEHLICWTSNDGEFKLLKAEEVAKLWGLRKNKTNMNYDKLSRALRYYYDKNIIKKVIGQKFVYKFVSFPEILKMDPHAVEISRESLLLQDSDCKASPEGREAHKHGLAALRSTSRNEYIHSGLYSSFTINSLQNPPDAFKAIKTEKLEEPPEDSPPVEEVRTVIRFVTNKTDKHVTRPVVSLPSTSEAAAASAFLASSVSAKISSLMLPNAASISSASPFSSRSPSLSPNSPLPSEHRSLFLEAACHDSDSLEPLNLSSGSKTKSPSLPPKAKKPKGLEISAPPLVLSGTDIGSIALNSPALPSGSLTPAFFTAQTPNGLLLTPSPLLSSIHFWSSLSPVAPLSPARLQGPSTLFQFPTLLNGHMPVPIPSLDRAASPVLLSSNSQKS
To be noted: protein: recombinant; tags: N-terminal GST; dsDNA, one strand shown. The procedure, abridged:
as §1

A further experiment deals with T7, FEV (Homo sapiens, UniProt Q99581 1-238).
T7 sequence: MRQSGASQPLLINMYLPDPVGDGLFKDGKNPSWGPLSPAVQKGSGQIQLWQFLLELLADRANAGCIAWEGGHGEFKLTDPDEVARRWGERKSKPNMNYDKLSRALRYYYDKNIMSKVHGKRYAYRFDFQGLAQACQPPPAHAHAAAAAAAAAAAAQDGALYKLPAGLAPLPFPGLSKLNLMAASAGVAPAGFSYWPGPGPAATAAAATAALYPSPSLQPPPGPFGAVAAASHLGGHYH
As to conditions: protein: recombinant; tags: N-terminal GST; dsDNA, one strand shown. The procedure, abridged:
as §1

A further experiment has as its target ETV5 (Homo sapiens, UniProt P41161 1-510). As to conditions: protein: recombinant; tags: N-terminal GST; dsDNA, one strand shown. The procedure, abridged:
as §1

For the next experiment, the target named is HSF1 (Homo sapiens, UniProt Q00613 1-529). As to conditions: protein: recombinant; tags: N-terminal GST; chain copies: 3; dsDNA, one strand shown. The procedure, abridged: as §1
In another experiment the target is T8, SPIC (Homo sapiens, UniProt Q8N5J4 1-248).
T8 sequence: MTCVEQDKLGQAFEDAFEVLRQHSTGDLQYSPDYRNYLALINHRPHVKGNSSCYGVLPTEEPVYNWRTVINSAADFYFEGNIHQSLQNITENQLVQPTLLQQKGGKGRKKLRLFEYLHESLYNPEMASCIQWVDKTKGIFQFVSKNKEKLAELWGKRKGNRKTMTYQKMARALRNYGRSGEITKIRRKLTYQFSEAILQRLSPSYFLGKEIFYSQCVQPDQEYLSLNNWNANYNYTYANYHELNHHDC
To be noted: protein: recombinant; tags: N-terminal GST; dsDNA, one strand shown. The procedure, abridged: as §1

The target in the next experiment is T9, ELK4 (Homo sapiens, UniProt P28324-2 1-405).
T9 sequence: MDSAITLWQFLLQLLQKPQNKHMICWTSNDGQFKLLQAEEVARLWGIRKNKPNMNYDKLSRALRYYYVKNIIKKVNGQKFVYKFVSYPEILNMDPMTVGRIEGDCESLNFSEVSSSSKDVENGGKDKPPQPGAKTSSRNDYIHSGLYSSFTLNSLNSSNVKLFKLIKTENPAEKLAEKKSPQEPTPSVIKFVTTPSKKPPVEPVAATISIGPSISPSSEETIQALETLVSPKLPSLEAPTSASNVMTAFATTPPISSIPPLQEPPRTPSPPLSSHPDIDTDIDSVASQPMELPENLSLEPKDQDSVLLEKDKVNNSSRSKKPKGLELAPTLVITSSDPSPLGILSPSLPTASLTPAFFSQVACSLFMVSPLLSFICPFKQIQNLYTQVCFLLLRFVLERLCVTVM
To be noted: protein: recombinant; tags: N-terminal GST; dsDNA, one strand shown. The procedure, abridged:
as §1

Another experiment deals with T10, ETV2 (Homo sapiens, UniProt O00321 1-342).
T10 sequence: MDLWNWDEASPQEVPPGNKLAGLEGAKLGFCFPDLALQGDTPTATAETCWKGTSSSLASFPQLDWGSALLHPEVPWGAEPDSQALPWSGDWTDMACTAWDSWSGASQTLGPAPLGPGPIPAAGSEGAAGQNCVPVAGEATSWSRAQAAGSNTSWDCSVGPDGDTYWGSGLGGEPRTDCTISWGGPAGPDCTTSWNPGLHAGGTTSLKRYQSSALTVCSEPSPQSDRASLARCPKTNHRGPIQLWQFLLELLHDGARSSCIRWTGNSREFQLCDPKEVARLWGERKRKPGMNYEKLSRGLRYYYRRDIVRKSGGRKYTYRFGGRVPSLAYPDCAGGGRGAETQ
As to conditions: protein: recombinant; tags: N-terminal GST; dsDNA, one strand shown. The procedure, abridged: as §1

The target of a further experiment is CRX (Homo sapiens, UniProt O43186 1-299). To be noted: protein: recombinant; tags: N-terminal GST; dsDNA, one strand shown. The procedure, abridged:
as §1

A further experiment concerns the target ETV1 (Homo sapiens, UniProt P50549 1-477). To be noted: protein: recombinant; tags: N-terminal GST; dsDNA, one strand shown. The procedure, abridged: as §1

ETV1, sequence (P50549 whole entry): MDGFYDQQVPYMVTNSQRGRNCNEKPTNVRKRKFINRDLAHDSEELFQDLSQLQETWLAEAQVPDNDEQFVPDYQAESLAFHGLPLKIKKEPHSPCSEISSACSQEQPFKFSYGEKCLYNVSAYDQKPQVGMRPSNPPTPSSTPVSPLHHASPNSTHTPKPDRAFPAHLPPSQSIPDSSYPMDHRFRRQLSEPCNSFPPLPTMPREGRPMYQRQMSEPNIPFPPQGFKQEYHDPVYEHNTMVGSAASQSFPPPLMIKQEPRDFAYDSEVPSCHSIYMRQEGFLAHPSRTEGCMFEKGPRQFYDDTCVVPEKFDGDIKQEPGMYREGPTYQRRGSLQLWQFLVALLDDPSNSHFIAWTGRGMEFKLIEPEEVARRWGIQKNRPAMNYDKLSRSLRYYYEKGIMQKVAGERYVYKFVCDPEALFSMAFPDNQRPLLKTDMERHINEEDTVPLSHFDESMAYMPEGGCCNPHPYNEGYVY
ELF1, sequence (P32519 whole entry): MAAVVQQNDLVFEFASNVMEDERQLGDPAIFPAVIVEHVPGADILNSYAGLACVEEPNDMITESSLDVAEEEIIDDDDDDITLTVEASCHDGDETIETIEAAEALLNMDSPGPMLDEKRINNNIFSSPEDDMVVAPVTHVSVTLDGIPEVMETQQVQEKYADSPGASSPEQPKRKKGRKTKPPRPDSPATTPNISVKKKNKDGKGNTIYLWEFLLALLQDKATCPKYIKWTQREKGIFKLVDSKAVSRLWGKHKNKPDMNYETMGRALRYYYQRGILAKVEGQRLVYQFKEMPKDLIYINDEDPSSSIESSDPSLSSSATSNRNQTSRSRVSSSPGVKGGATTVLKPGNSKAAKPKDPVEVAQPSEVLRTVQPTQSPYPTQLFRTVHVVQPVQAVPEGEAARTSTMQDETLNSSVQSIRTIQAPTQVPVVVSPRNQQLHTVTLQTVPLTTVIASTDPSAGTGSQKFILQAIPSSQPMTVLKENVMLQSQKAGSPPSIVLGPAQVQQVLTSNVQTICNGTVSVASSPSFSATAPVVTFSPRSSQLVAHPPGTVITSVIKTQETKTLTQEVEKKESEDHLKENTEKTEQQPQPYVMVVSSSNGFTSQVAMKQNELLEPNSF
CRX, sequence (O43186 whole entry): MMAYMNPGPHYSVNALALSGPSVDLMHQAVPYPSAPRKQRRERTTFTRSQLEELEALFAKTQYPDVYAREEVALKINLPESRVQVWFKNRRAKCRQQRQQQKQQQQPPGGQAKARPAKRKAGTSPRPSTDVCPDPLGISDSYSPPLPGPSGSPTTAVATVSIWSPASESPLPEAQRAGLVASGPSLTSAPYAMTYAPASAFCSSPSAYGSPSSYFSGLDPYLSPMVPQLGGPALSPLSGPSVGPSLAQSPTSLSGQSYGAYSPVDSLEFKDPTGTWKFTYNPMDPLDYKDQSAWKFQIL
HSF1, sequence (Q00613 whole entry): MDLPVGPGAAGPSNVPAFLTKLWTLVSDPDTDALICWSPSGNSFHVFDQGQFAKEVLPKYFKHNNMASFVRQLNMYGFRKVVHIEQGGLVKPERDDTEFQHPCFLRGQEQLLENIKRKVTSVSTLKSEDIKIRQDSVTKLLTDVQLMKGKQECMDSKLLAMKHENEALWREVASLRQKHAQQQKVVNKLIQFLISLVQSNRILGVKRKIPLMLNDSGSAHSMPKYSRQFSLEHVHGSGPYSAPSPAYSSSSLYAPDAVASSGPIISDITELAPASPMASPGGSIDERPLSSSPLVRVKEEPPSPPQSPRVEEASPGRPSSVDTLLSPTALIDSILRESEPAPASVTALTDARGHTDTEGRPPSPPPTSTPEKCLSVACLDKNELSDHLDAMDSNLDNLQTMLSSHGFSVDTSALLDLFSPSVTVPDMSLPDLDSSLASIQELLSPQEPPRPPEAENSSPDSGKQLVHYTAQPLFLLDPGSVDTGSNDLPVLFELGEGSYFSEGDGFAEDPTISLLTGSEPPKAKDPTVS
ETV5, sequence (P41161 whole entry): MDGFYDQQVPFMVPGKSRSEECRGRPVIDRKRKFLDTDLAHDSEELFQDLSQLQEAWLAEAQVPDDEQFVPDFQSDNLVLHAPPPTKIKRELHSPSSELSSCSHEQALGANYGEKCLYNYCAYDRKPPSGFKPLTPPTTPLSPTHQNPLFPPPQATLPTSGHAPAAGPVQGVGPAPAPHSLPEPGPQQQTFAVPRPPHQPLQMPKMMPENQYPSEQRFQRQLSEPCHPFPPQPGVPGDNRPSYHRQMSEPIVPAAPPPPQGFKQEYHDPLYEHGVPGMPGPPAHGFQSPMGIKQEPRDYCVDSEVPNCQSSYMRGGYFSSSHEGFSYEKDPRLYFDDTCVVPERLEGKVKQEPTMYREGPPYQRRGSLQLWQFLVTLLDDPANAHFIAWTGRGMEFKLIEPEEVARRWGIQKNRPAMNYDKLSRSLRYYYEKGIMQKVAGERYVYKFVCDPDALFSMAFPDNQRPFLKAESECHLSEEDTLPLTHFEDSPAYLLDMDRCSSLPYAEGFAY
SPIB, sequence (Q01892 whole entry): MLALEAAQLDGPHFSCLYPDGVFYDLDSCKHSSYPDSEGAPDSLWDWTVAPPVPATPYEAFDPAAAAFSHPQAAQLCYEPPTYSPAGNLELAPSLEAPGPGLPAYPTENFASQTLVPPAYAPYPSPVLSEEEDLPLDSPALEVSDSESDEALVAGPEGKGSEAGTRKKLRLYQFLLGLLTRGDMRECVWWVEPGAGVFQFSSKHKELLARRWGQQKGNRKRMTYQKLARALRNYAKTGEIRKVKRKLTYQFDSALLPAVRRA

TAACGG: the binding signal in the experiment with FLI1 was 1.1 fold enrichment (6-mer frequency, TF over GST control); with ELK1 it was 1.18 fold enrichment (6-mer frequency, TF over GST control); with GABPA it was 1.03 fold enrichment (6-mer frequency, TF over GST control); in the experiment with ERG it was 1.08 fold enrichment (6-mer frequency, TF over GST control); in the experiment with ELF1, 1.03 fold enrichment (6-mer frequency, TF over GST control); in the experiment with EHF, 1.14 fold enrichment (6-mer frequency, TF over GST control). The binding signal in the experiment with SPI1 was 1.21 fold enrichment (6-mer frequency, TF over GST control); with SPIB it was 1.13 fold enrichment (6-mer frequency, TF over GST control); in the experiment with ELK3, 1.03 fold enrichment (6-mer frequency, TF over GST control); in the experiment with FEV, 1.1 fold enrichment (6-mer frequency, TF over GST control); in the experiment with ETV5 it was 1.09 fold enrichment (6-mer frequency, TF over GST control); with HSF1, 1.03 fold enrichment (6-mer frequency, TF over GST control). For the same sequence, the binding signal is 1.07 fold enrichment (6-mer frequency, TF over GST control) with SPIC; 1.02 fold enrichment (6-mer frequency, TF over GST control) in the experiment with ELK4; 1.11 fold enrichment (6-mer frequency, TF over GST control) with ETV2; 1.21 fold enrichment (6-mer frequency, TF over GST control) with CRX; 1.04 fold enrichment (6-mer frequency, TF over GST control) with ETV1.
